Here are results for 95 molecules from PubChem BioAssay AID2685 (National Center for Advancing Translational Sciences (NCATS), 2010).

The whole screen tested about 320,000 compounds, of which about 2,100 (0.66%) were called active. Not shown: some 53% with an inconclusive outcome. Calls follow the shape of the dose curve; as a rule, active = well fitted inhibition curve with a large enough effect in the signal ratio, with a control signal flat (not every such curve was filed as active); inconclusive = small, poorly fitted or top-dose-only effect, or effect the other way, or a change in a side signal; inactive = flat fitted curve, though single readings scatter; the % refers to the signal ratio. This excerpt belongs to a sample that is enriched for actives.
Potency is read from the fitted curve at half-maximal effect.

The nature of this assay: qHTS Assay for Lipid Storage Modulators in Drosophila S3 Cells.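 As to cell number change: cells counted by Cell Tracker Red CMTPX staining in the red channel.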 As to lipid storage change, negative = inhibition: % is scaled to controls: 0 for no effect and ±100 for the full control effect. To be noted: BODIPY lipid droplet fluorescence, 18-24 h, cells fed with added oleic acid; cell number change: measured here: cell count max response; series mostly up to 46.1 µM. An outline of the steps:
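Drosophila S3 cells loaded with oleic acid (400 uM, as added) and compounds at several concentrations; lipid droplets imaged by 488-nm laser-scanning cytometry, 500–530 nm intensity and object ratio to cell channel. Percent activity normalized to 20 uM Triacsin C.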
Take `CCCCSc1nnc([C@@H]2CCCN2C(=O)OC(C)(C)C)o1`: the Potency result was “inactive” and the cell number change is -21.2%.
For the molecule `O=C(Nc1cccc(O)c1)c1ccc(NC(=O)C2CCCO2)cc1` (stereo unspecified), the Potency entry was “inactive” and the cell number change worked out at -1.32%.
`CCCSc1ccc(-c2nn(-c3ccccc3)cc2/C=C(/C#N)C(=O)N2CCOCC2)cc1`: the Potency entry was “inactive” and the cell number change was -5%.
Regarding `O=C(O)CCCC(=O)Nc1ccc(N=Nc2ccccc2)cc1`, the Potency result was “inactive” and the cell number change was found to be 17%.
The matching figures for `O=C(COc1ccc2c(c1)oc(=O)c1ccccc12)NCCCN1CCOCC1`: “inactive” and 13.8%.
The matching figures for `CCC1(c2ccc(F)cc2)NC(=O)N(CC(=O)c2cc(C)n(C3CC3)c2C)C1=O` (stereo unspecified): “inactive” and -20.6%.
The matching figures for `Cc1ccc(N2CC(C(=O)NCCS(=O)(=O)N3CCN(c4ccc(F)cc4)CC3)CC2=O)cc1` (stereo unspecified): 2.06 µM (active) and -2.39%.
Take `COc1ccc(CCc2cc(OC)cc(=O)o2)cc1`: the Potency result is “inactive” and the cell number change was -1.16%.
On to `O=C1NC2c3ccccc3CC2O1` (stereo unspecified), for which the Potency result is “inactive” and the cell number change was 17.5%.
The matching figures for `CCc1ccc(NC(=O)c2ccc(NC(=O)C3CCCO3)cc2)cc1` (stereo unspecified): “inactive” and 8.55%.
`COc1cccc(/C=C/C(=O)OCC(=O)c2c[nH]c3ccccc23)c1`: the Potency was 9.2 µM (active) and the cell number change was -14.3%.
On to `CC(=O)Nc1cc(NC(C)=O)cc(C(=O)OCC(=O)N2CC(C)OC(C)C2)c1` (stereo unspecified), for which the Potency is 25.9 µM (active) and the cell number change is -18.5%.
The matching figures for `O=C1Nc2cc(C(=O)N3CCc4ccccc4C3)ccc2S/C1=C\c1ccccc1`: 0.651 µM (active) and 17.1%.
The matching figures for `O=C1ON=C(c2ccccc2)/C1=C/c1ccccc1`: “inactive” and -8.78%.
In the case of `Cc1ccc(S(=O)(=O)NC(CC(=O)O)c2ccc(F)cc2)cc1` (stereo unspecified), the Potency entry was “inactive” and the cell number change amounted to 2.4%.
The matching figures for `COc1ccc(CCNC(=O)COc2ccc(S(=O)(=O)NC3CCCCC3)cc2Cl)cc1OC`: 8.2 µM (active) and -27.7%.
The matching figures for `CCOC(=O)C(NCCc1ccccc1F)(NC(C)=O)C(F)(F)F` (stereo unspecified): “inactive” and 0.435%.
The matching figures for `CCCCC(Sc1nc(N)c(NC(=O)c2ccco2)c(=O)[nH]1)C(=O)O` (stereo unspecified): “inactive” and -24.3%.
Consider `Cc1[nH]c2ccccc2c1SCCNC(=O)c1ccc(S(=O)(=O)N2CCCC2)cc1`, for which the Potency entry is “inactive” and the cell number change was determined as -15.8%.
The matching figures for `CCCC(=O)Nc1cc(C(=O)O)ccc1Sc1ccccc1`: “inactive” and -3.48%.
Regarding `Cc1ncoc1C(=O)Nc1ncc([N+](=O)[O-])s1`, the Potency result was “inactive” and the cell number change is -6.04%.
The matching figures for `Cc1ccc(OCCC(=O)OCC(=O)Nc2ccc(Cl)cn2)cc1`: “inactive” and -15.3%.
For `Cc1ccc2nc3sc(-c4nnc(-c5ccccc5[N+](=O)[O-])o4)c(N)c3cc2c1`, the Potency result was “inactive”.
As to `COc1ccc(/C=C(\C#N)C(=O)c2c(C)[nH]c3ccccc23)cc1OC`, the Potency entry was “inactive”.
For the molecule `O=C(Nc1ccc(Oc2cccnc2)cc1)C1CCN(Cc2cccc(Cl)c2)CC1`, the Potency result was “inactive” and the cell number change was 27.9%.
The matching figures for `CC1CCN(C(=O)CN(Cc2ccc(F)cc2)S(C)(=O)=O)CC1`: “inactive” and -15.4%.
The matching figures for `COc1ccc(CCN(/C=C2\Sc3ccccc3C2=O)C(C)=O)cc1OC`: “inactive” and 23.5%.
Regarding `CCN1C(=O)c2cccc3c(Cl)ccc1c23`, the Potency result is “inactive” and the cell number change is -17.2%.
The matching figures for `Cc1ccc(S(=O)(=O)N2CCCN(S(=O)(=O)c3ccc(C)cc3)CC2)cc1`: “inactive” and -15.5%.
The matching figures for `Cc1ccc(-c2c(C(=O)N/N=C/c3c[nH]c4ccccc34)nnn2-c2nonc2N)cc1`: 14.6 µM (active) and -29.2%.
Consider `N#CC(c1ccc(F)cc1)c1ccc(C(=O)c2ccccc2)cc1` (stereo unspecified), for which the Potency result was “inactive” and the cell number change is -0.0722%.
The matching figures for `O=S(=O)(c1ccc2ccccc2c1)N1CCCCCC1`: “inactive” and 0.283%.
The matching figures for `Nc1nc2ccc(C(=O)Nc3ccccc3)cc2s1`: “inactive” and -10.8%.
The matching figures for `O=C(COC(=O)c1ccccc1O)Nc1cccc(S(=O)(=O)N2CCCC2)c1`: 2.91 µM (active) and -0.622%.
Consider `COc1ccc(S(=O)(=O)N(C)c2ccc(C(=O)N3CCCCC3)cc2)cc1`, for which the Potency result was “inactive”.
For the molecule `O=[N+]([O-])c1cccnc1NCCNc1ncc(C(F)(F)F)cc1Cl`, the Potency entry was “inactive” and the cell number change worked out at -29.3%.
As to `CC(=O)Nc1ccc(C(=O)Nc2nc(-c3ccccn3)cs2)cc1`, the Potency entry is “inactive”.
Consider `Cc1ccc(NC2OC(CO)C(O)C(O)C2O)cc1` (stereo unspecified), for which the Potency result is “inactive” and the cell number change was found to be -12.8%.
Consider `Cc1ccc(S(=O)(=O)N(C)C)cc1NC(=O)COC(=O)c1ccc(Cl)cc1`, for which the Potency result is “inactive”.
`Cc1cccc(/N=C/c2nc(-c3ccccc3Br)oc2O)n1`: the Potency entry is “inactive” and the cell number change was 18.5%.
On to `COc1cc(OC)cc(C(=O)N2CCN(C(=O)c3ccc(OC)c(OC)c3)CC2)c1`, for which the Potency entry was “inactive” and the cell number change was 14.7%.
The matching figures for `COc1cccc(N2C(N)=NC(N)=NC2(C)C)c1`: “inactive” and -1.01%.
The matching figures for `CCOC(=O)c1sc2ccc(S(=O)(=O)N3CCOCC3)cc2c1N`: “inactive” and -11.9%.
Turning to `CCC(C(=O)NC1CCCCC1)N(Cc1cccs1)C(=O)c1snc(C(N)=O)c1N` (stereo unspecified), the Potency result is “inactive”.
`COc1cc2c(cc1OC)C(c1ccc(O)cc1)NCC2` (stereo unspecified): the Potency entry is “inactive” and the cell number change was found to be -6.35%.
The matching figures for `O=C(COc1ccc(/C=N/NC(=O)c2ccccc2Br)cc1)Nc1ccccc1`: 18.4 µM (active) and -20.5%.
The matching figures for `CCC(Sc1nnc(C)s1)C(=O)Nc1nccs1` (stereo unspecified): “inactive” and -15.3%.
The matching figures for `COc1ccc(C(=O)NCCc2cnc[nH]2)cc1OC`: “inactive” and -11.3%.
For the molecule `COCC1CCN(C(=O)c2ccc(OC)c(OC3CCN(C(C)C)CC3)c2)CC1`, the Potency result is “inactive” and the cell number change was 13.3%.
The matching figures for `O=C1NC(c2ccc(Cl)cc2)Nc2ccccc21` (stereo unspecified): “inactive” and -23.5%.
The matching figures for `COCCN1CN=C(Nc2nc(C)c3ccc(C)cc3n2)NC1`: “inactive” and 3.94%.
The matching figures for `C/C(Cl)=C\Cn1c(NCCc2ccccc2)nc2c1c(=O)n(C)c(=O)n2C`: 6.51 µM (active) and -18.8%.
On to `O=C(N=Nc1c(O)[nH]c2ccccc12)c1cccs1`, for which the Potency entry is “inactive” and the cell number change is -7.18%.
The matching figures for `Cc1ccsc1C(=O)NCCc1nnc2ccccn12`: “inactive” and 18.3%.
On to `CCOc1ccc(NS(=O)(=O)c2ccc(C(=O)N3CCCC(C)C3)cc2)cc1` (stereo unspecified), for which the Potency result was “inactive” and the cell number change came out at 20.5%.
Consider `CC(C)=CC(O)C/C(C)=C/COc1ccc2ccc(=O)oc2c1` (stereo unspecified), for which the Potency entry is “inactive” and the cell number change is -2.96%.
The matching figures for `Cc1cc(C)cc(N(CC(=O)NC2CCCC2)C(=O)c2csnn2)c1`: “inactive” and 20%.
The matching figures for `Cc1ccc(NC(=O)c2cc([N+](=O)[O-])ccc2N2CCOCC2)cc1S(=O)(=O)N(C)C`: “inactive” and 9.84%.
The matching figures for `COc1cc(-c2nc(CCNC(=O)c3ccco3)cs2)cc(OC)c1OC`: 18.4 µM (active) and -3.07%.
`O=C(CN1CCCCC1)Nc1cccc(Br)c1`: the Potency is 23.1 µM (active) and the cell number change was -14.8%.
The matching figures for `Cn1c(=O)c(C(=O)NNC(=O)c2ccccc2Br)c(O)c2ccccc21`: “inactive” and 7.83%.
The matching figures for `COc1ccc(OC)c(CN2CCN(CCCc3ccccc3)C(CCO)C2)c1` (stereo unspecified): “inactive” and 25.4%.
Regarding `CCNC(=O)COc1ccc(/C=C2\COc3ccccc3C2=O)cc1OC`, the Potency was 3.66 µM (active).
On to `Cc1ccc(S(=O)(=O)N2CCOCC2)cc1NC(=O)COc1ccc2c(C)cc(=O)oc2c1`, for which the Potency entry was “inactive”.
`CCOC(=O)C1CCN(C(=O)c2cc(COc3ccc(OC)c4ccccc34)on2)CC1`: the Potency result was “inactive” and the cell number change is 0.306%.
The matching figures for `CCOc1ccccc1CNC(=O)c1ccc(Sc2ccc(Cl)cc2)c(NC(C)=O)c1`: “inactive” and 7.67%.
The matching figures for `Cc1ccccc1CNS(=O)(=O)c1c(C)[nH]c(C)c1C(=O)N1CCCCC1`: “inactive” and -3.58%.
The matching figures for `O=c1oc2ccccc2c(N2CCCCC2)c1CN1CCCC1`: “inactive” and 20.3%.
As to `CC(C(=O)NC(C)(C)C)N(Cc1cccs1)C(=O)CCN1CCc2ccccc21` (stereo unspecified), the Potency entry is “inactive” and the cell number change was 1.12%.
Consider `COc1cccc(NC(=O)CN(C)C(=O)c2cn(-c3ccccc3)nc2-c2cccnc2)c1`, for which the Potency result was “inactive” and the cell number change was determined as -3.75%.
The matching figures for `CC(C)Oc1cccc(C(=O)C2CCCN(C(=O)c3ccc4c(c3)OCO4)C2)c1` (stereo unspecified): “inactive” and -14.4%.
The matching figures for `COc1ccc(NC(C)c2ccccc2)cc1` (stereo unspecified): “inactive” and -5.31%.
The matching figures for `CC(=O)Nc1ccc(S(=O)(=O)N(C)CC(=O)OCC(=O)N2CCCCCC2)cc1`: “inactive” and -4.09%.
On to `CCc1ccc(/C=N\n2cnnc2)cc1`, for which the Potency entry is “inactive” and the cell number change was 2.5%.
The matching figures for `Cc1sc2nc(COC(=O)c3ccc(N4CCCC4)c([N+](=O)[O-])c3)[nH]c(=O)c2c1C`: “inactive” and 5.98%.
`N=c1oc2ccccc2cc1C(=O)Nc1ccccc1`: the Potency result is “inactive” and the cell number change is 8.78%.
The matching figures for `COc1cccc2oc3cc(C#Cc4ccccn4)ccc3c(=O)c12`: 18.4 µM (active) and -23%.
The matching figures for `Cc1ccc(Cl)cc1NC(=O)CNC(=O)N1CC(=O)Nc2ccccc21`: “inactive” and -12.7%.
For `COc1cccc(/C=C/C(=O)OCC(=O)Nc2cc(C(F)(F)F)ccc2Cl)c1`, the Potency result was “inactive” and the cell number change was 1.22%.
Regarding `O=C(O)C1CCC(=O)N1Cc1ccccc1Cl` (stereo unspecified), the Potency result was “inactive” and the cell number change was -9.84%.
As to `Cc1c(NC(=O)C2(c3ccccc3)CCOCC2)c(=O)n(-c2ccccc2)n1C`, the Potency entry is “inactive” and the cell number change amounted to -18.3%.
The matching figures for `CCOC(=O)Cn1nc(C)c([N+](=O)[O-])c1C`: “inactive” and 2.33%.
The matching figures for `O=C(Nc1nc2c(F)cc(F)cc2s1)c1ccc([N+](=O)[O-])o1`: 5.8 µM (active) and -16.4%.
The matching figures for `O=S(=O)(N/N=C/c1cccnc1)c1ccc(Cl)c(Cl)c1`: “inactive” and 4.73%.
For `COCCNC(=O)c1ccc2c(c1)S(=O)(=O)c1cc(Cl)ccc1C2=O`, the Potency is 5.8 µM (active) and the cell number change is 9.21%.
For the molecule `Cc1nn(-c2ccccc2)c(C)c1-c1ccccc1O`, the Potency is 7.31 µM (active) and the cell number change stood at -20.1%.
The matching figures for `O=C(Nc1cccc2ccccc12)N1CCN(c2ncccn2)CC1`: “inactive” and 15%.
Turning to `O=C(CN(C(=O)c1ccc(Cl)cc1)N1C(=O)C2C3C=CC(C3)C2C1=O)c1cccs1` (stereo unspecified), the cell number change amounted to -8.51% and the lipid storage change, negative = inhibition was 5.92% [at 9.22 µM] (inactive).
Consider `Cc1nnc(-c2cccc(C(F)(F)F)c2)nc1N1CCOCC1`, for which the Potency result was “inactive”.
With `N/C(=N\OC(=O)c1cccc2ccccc12)c1ccc(Br)cc1`, the Potency is 10.3 µM (active) and the cell number change is 18.1%.
The matching figures for `CC(C)(C)C(=O)COC(=O)c1ccc(O)cc1`: “inactive” and 15.5%.
The matching figures for `COC(=O)CN1C(=O)N/C(=C/c2ccc(OC)cc2)C1=O`: “inactive” and -7.72%.
The matching figures for `NC(=O)C(Cc1ccccc1)N1C(=O)c2ccccc2C1=O` (stereo unspecified): “inactive” and -7.43%.
As for `COc1cccc(NC(=O)CN(C)C(=O)c2ccccc2-c2nc3ccccc3s2)c1`, the Potency entry is “inactive” and the cell number change was -6.15%.
The matching figures for `COC(=O)c1ccc2c(c1)C(C)(C)C(/C=C/c1ccc(O)cc1)=[N+]2C`: 5.17 µM (active) and 1%.
